Screens: PubChem, National Center for Advancing Translational Sciences (NCATS)
FMDV inh – High Throughput Screening for Foot and Mouth Disease Virus Antivirals; Potency, µM (titrated, usually from 57.9 µM), without a hit: at the top dose activity change, negative = inhibition, hits mostly inhibitors; actives 1.2% (n = 410,000); FMDV antiviral cell-based qHTS; calls by dose curve; tested in HEK293T cells; further: read-out not given here; potency means the concentration at half of the fitted maximal effect; nearly all actives have a fitted effect of over 45% in size
Vaccinia Venus – qHTS for Stage-Specific Inhibitors of Vaccinia Orthopoxvirus: Venus Reporter Primary qHTS. Potency, µM (top dose mostly 36.5 µM), for inactives: at the highest dose activity change, negative = inhibition, usual class: inhibitors. Vaccinia virus Venus reporter expression, fluorescence. actives 0.46% (n = 330,000). AID 720580, 2013; calls by dose curve; tested in A549 cells; further: potency means the concentration at half of the fitted maximal effect; nearly all actives have a fitted effect of over 30% in size
Vaccinia mCherry – qHTS for Stage-Specific Inhibitors of Vaccinia Orthopoxvirus: mCherry Reporter Primary qHTS; Vaccinia virus mCherry reporter infection, fluorescence; Potency, µM (top dose mostly 36.5 µM), without a hit: at the top dose activity change, negative = inhibition, hits mostly inhibitors; actives 0.63% (n = 310,000); calls by dose curve; tested in A549 cells; further: potency means the concentration at half of the fitted maximal effect; nearly all actives have a fitted effect of over 35% in size
HCMV inh – qHTS Assay for inhibitors of the human cytomegalovirus (HCMV); HFF cells, HCMV-luciferase reporter, 72 h; hits give low values; activity change, negative = inhibition, % at 57.5 µM; actives 4.5% (n = 410,000); AID 1259415, 2018; in the data active means activity change below about -60%; inconclusive means no clear call, values can overlap the other calls; inactive means above about -39%
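Compounds were evaluated in HFFs infected with an HCMV luciferase reporter virus (MOI 1 PFU/cell). Luciferase in lysates collected 72 h post infection served as the replication measure.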
MARV entry inh – qHTS for inhibitors of binding or entry into cells for Marburg Virus. Marburg virus pseudotyped entry inhibition, cell reporter. Potency, µM (series often up to 37.8 µM), without a hit: at the top dose activity change, negative = inhibition, hits mostly inhibitors. actives 1.8% (n = 300,000); calls by dose curve; tested in HEK293 cells; further: potency means the concentration at half of the fitted maximal effect
LASV entry inh – qHTS for Inhibitors of binding or entry into cells for Lassa Virus; Lassa virus pseudotype entry inhibition, cell reporter; actives 1.2% (n = 300,000); Potency, µM (series often up to 37.9 µM), without a hit: at the highest dose activity change, negative = inhibition, usual class: inhibitors; AID 540256, 2011; calls by dose curve; tested in HEK293 cells; further: potency means the concentration at half of the fitted maximal effect; nearly all actives have a fitted effect of over 50% in size
The depositor's hits bear a star; [ ] = remark or other dose. Sampled rows, rich in hits. Any-hit rate of the full collection: about 6.5%. On the % scale 0 is the no-effect control and ±100 the full control effect.

What do the screens show for `CCC[C@H]1[C@@H](NS(=O)(=O)c2ccccc2C)CC[C@@]23CCCN2C(=O)CCC[C@@H]13`?
HCMV inh: -26

What do the screens show for `CCOc1ccc(CN2C(=O)c3ccccc3Sc3ccc(C(=O)NCc4ccc(C)cc4)cc32)cc1`?
FMDV inh: -6%; Vaccinia Venus: -19%; Vaccinia mCherry: -20%; HCMV inh: -5; MARV entry inh: 10µM*; LASV entry inh: inconclusive

Results for CC1C=CC(C(C2C(=O)CC(C)(C)CC2=O)C2C(=O)CC(C)(C)CC2=O)S1 (stereo not drawn) ?
MARV entry inh: -6%[46.1 µM]

Results for CCN(C(=O)CN(C)S(=O)(=O)c1ccc2c(c1)c(=O)n(C)c(=O)n2C)c1ccc(OC)cc1 ?
FMDV inh: -13%; Vaccinia Venus: -3%; Vaccinia mCherry: -16%; HCMV inh: -25; MARV entry inh: 1%[46.1 µM]; LASV entry inh: -7%[46.1 µM]

How did OC(CNCC(c1ccc(Cl)cc1Cl)c1c[nH]c2ccccc12)c1ccccc1 (stereo not drawn) do in these assays?
FMDV inh: inconclusive; Vaccinia Venus: inconclusive; Vaccinia mCherry: inconclusive; HCMV inh: -108*; MARV entry inh: 7.9µM*; LASV entry inh: inconclusive

How did Cc1ccc(NC(=O)C(c2ccccc2)N(C)C)cc1Cl (stereo not drawn) do in these assays?
FMDV inh: 74%; Vaccinia Venus: -14%; Vaccinia mCherry: inactive; MARV entry inh: 11µM*; LASV entry inh: inconclusive

Results for CC(=O)N1CCc2cc(S(=O)(=O)NC3CCCc4ccccc43)ccc21 (stereo not drawn) ?
FMDV inh: inconclusive; Vaccinia Venus: -29%; Vaccinia mCherry: inconclusive; HCMV inh: -64*; MARV entry inh: inconclusive; LASV entry inh: -21%

What do the screens show for `CCN(Cc1ccccc1)c1ccccc1`?
FMDV inh: -18%; Vaccinia Venus: -11%; Vaccinia mCherry: -16%; HCMV inh: 5

Results for Cc1ccc(-n2sc3ccccc3c2=O)cc1 ?
FMDV inh: -3%; Vaccinia Venus: -8%; Vaccinia mCherry: inactive; HCMV inh: -32; MARV entry inh: 3.2µM*; LASV entry inh: inconclusive

How did COc1cccc(CN(C)C(=O)c2ccc(OCC(=O)Nc3cccc(C(F)(F)F)c3)c(OC)c2)c1 do in these assays?
FMDV inh: inconclusive; Vaccinia Venus: inconclusive; Vaccinia mCherry: inconclusive; HCMV inh: -86*; MARV entry inh: inconclusive; LASV entry inh: 8.9µM*

What do the screens show for `CC(=O)OC[C@H]1O[C@H](CCON=C(C)CCN2CCCc3nc(C)c(C)cc32)C=C[C@H]1OC(C)=O`?
MARV entry inh: -28%[14.2 µM]

How did O=C1CC2(CCCC2)CC(=O)N1CCCCNC[C@H]1COc2ccccc2O1 do in these assays?
FMDV inh: -11%

What do the screens show for `COc1cccc(C(=O)N(c2ccc(C)cc2)C2C=CS(=O)(=O)C2)c1` (stereo not drawn)?
FMDV inh: -9%; HCMV inh: -101*

Results for Nc1nc(N)c2nc(CNc3ccc(C(=O)N[C@H](CCC(=O)O)C(=O)O)cc3)cnc2n1 ?
MARV entry inh: 18%

What do the screens show for `Cc1cc(C)cc(N2C(=O)NC(=O)/C(=C/c3cccn3-c3ccc(Cl)cc3)C2=O)c1`?
FMDV inh: 14µM*; Vaccinia Venus: 2%; Vaccinia mCherry: inactive; HCMV inh: 70; MARV entry inh: inconclusive; LASV entry inh: inconclusive

How did COc1ccccc1C(=O)N1CCCC(C)(C(=O)NS(=O)(=O)C2CC2)C1 (stereo not drawn) do in these assays?
FMDV inh: -2%; Vaccinia Venus: -9%; Vaccinia mCherry: 31%; HCMV inh: inconclusive

Results for COc1ccc([C@]23Cc4cc(OC)c(OC)cc4[C@H](O2)C2=C(CC(C)(C)CC2=O)O3)cc1 ?
MARV entry inh: 20%[14.2 µM]

How did COCC1CCN(Cc2cn(Cc3ccccc3)nc2-c2cc3ccccc3o2)CC1 do in these assays?
FMDV inh: -5%; Vaccinia Venus: -19%; Vaccinia mCherry: -24%; HCMV inh: 5; MARV entry inh: inconclusive; LASV entry inh: inconclusive

What do the screens show for `Cc1ccc(NC(=O)c2cc(C(=O)c3cc(Cl)ccc3O)cn(-c3ccc(C)cc3)c2=O)cc1`?
FMDV inh: 0%; Vaccinia Venus: inconclusive; Vaccinia mCherry: -1%; HCMV inh: -70*; MARV entry inh: inconclusive; LASV entry inh: inconclusive

How did N#C/C(C(=O)NCc1ccco1)=C1\S[C@@H](Cc2ccc(Cl)cc2)C(=O)N1c1ccccc1 do in these assays?
MARV entry inh: 16%

Results for COc1ccc(CNC(=O)CSCc2ccc(C)cc2)c(OC)c1 ?
FMDV inh: -8%; Vaccinia Venus: -3%; Vaccinia mCherry: -3%; HCMV inh: 5; LASV entry inh: 7%[46.1 µM]

What do the screens show for `CC1=CC2OC3CC4OC(=O)C=CC=CC(C(C)O)OCC(O)C5(C)OC5C(=O)OCC2(CC1O)C4(C)C31CO1` (stereo not drawn)?
HCMV inh: -98*; MARV entry inh: inconclusive

How did CCOC(=O)C1(CCCc2ccccc2)CCN(C(=O)c2ocnc2C)CC1 do in these assays?
FMDV inh: -18%; Vaccinia Venus: -7%; Vaccinia mCherry: -12%; HCMV inh: 1; MARV entry inh: -3%[46.1 µM]; LASV entry inh: 2.8µM*

What do the screens show for `COc1ccc(C(=O)NC(C)CCc2ccccc2)cc1[N+](=O)[O-]` (stereo not drawn)?
FMDV inh: -24%; Vaccinia Venus: -20%; Vaccinia mCherry: -24%; HCMV inh: -6; MARV entry inh: -13%; LASV entry inh: -6%

How did Cc1cccc(N=C2NC(=O)/C(=C/c3cccnc3)S2)c1C do in these assays?
FMDV inh: -22%; HCMV inh: inconclusive

Results for CC1Cc2cc(-c3csc(NC(=O)Cc4ccccc4)n3)ccc2N1S(C)(=O)=O (stereo not drawn) ?
Vaccinia Venus: inconclusive; Vaccinia mCherry: inconclusive; HCMV inh: -98*; MARV entry inh: 10µM*; LASV entry inh: inconclusive

How did CCn1ccnc1CN(C)Cc1cn(-c2ccccc2)nc1-c1ccc(OC)cc1F do in these assays?
FMDV inh: -17%; Vaccinia Venus: -6%; Vaccinia mCherry: -15%; HCMV inh: inconclusive; MARV entry inh: 10µM*; LASV entry inh: inconclusive

What do the screens show for `O=C(CSc1nc(-c2cccs2)cc(C(F)(F)F)n1)Nc1cc(OCC(F)(F)F)cc([N+](=O)[O-])c1`?
FMDV inh: inconclusive; Vaccinia Venus: -30%; Vaccinia mCherry: -6%; HCMV inh: inconclusive; MARV entry inh: 7.1µM*; LASV entry inh: inconclusive

What do the screens show for `Cc1nn(-c2ccccc2)c(Cl)c1C(=O)NC1CCCCC1`?
FMDV inh: 10%; Vaccinia Venus: -22%; Vaccinia mCherry: -16%; HCMV inh: 9; MARV entry inh: -2%[46.1 µM]; LASV entry inh: -13%
